Source: PubChem (National Center for Advancing Translational Sciences (NCATS))
Sampled rows, rich in hits. Any-hit rate of the full collection: about 4.1%.
PK Bst = Pyruvate Kinase | purified pyruvate kinase, luminescence ATP production; ribose 5-phosphate activator present at AC10 | Potency, µM | 51,000 tested, 1.2% active | AID 361, 2006; in the data active = potency below about 11 µM; inconclusive = mostly about 12 µM to 25 µM;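 the screen sought inhibitors and activators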;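 also: potency is read from the fitted curve at half-maximal effect; scaled between full activation by ribose 5 phosphate and full inhibition by luteolin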
TSHR ag = qHTS Assay for Agonists of the Thyroid Stimulating Hormone Receptor; HEK293-CNG-TSHR cells (CNG channel as cAMP sensor), membrane potential dye, cAMP; Potency, µM (titrated, usually from 57.1 µM), without a hit: at the highest dose activation, actives largely listed as activators; 73,000 tested, 0.48% active; active = well fitted activation curve with a large enough effect in the main read-out, with a control signal flat, not every such curve was filed as active; inconclusive = small, poorly fitted or top-dose-only effect, or a change in a side signal; inactive = no such curve, though single readings can be large or run the other way; % of control where 0% means no effect;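 also: the control signal comes from parental cells without the receptor; potency is read from the fitted curve at half-maximal effect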
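HEK 293 cells stably expressing TSHR and a modified CNG channel, with CNG-only parental cells as counterscreen, were preloaded 60 min at room temperature with membrane potential dye containing 100 uM RO 20-1724. Compound exposure was 30 min, and depolarization was read as fluorescence at 590 nm.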
USP2a inh = qHTS Assay for Inhibitors of Ubiquitin-specific Protease USP2a; Ubiquitin carboxyl-terminal hydrolase 2 (Homo sapiens), O75604; USP2a enzymatic assay, qHTS inhibition; Potency, µM (titrated, usually from 38.3 µM), inactives show at the highest dose activity change, negative = inhibition, most hits filed as inhibitors; 60,000 tested, 0.1% active; AID 927, 2007; also: potency is read from the fitted curve at half-maximal effect; nearly all actives have a fitted effect of over 60% in size
Target sequence (O75604 whole entry, looked up): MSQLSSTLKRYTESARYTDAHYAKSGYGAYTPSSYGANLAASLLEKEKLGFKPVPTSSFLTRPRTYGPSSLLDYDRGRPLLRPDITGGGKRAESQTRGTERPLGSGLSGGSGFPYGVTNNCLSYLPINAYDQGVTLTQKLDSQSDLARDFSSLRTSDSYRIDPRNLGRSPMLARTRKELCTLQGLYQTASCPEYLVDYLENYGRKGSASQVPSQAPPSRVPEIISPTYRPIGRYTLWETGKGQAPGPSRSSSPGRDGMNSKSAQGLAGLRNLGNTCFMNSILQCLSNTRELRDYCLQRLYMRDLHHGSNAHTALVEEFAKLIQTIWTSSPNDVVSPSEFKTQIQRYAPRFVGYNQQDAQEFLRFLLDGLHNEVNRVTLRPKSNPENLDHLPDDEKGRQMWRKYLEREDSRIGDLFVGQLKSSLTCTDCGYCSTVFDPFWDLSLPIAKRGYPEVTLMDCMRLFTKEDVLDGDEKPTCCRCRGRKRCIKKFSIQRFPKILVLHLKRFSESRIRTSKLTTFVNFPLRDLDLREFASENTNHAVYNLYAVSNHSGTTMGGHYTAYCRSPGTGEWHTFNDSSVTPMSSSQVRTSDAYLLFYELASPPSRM
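USP2 core (20 nM final) was preincubated with compound for 30 min at RT in 20 mM Tris-HCl pH 8.0, 2 mM CaCl2, 2 mM beta-mercaptoethanol; Ub-PLA2 (20 nM) plus NBD C6-HPC (20 uM) then added, fluorescence read after 2.5 h.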
HEK293 cAMP cs = qHTS Assay for Agonists of the Thyroid Stimulating Hormone Receptor: Activators of Intracellular cAMP Concentrations in Parental HEK 293. Potency, µM (series often up to 57.1 µM), without a hit: at the highest dose activation, actives largely listed as activators. parental HEK293 CNG cAMP sensor, membrane potential fluorescence. 73,000 tested, 2.5% active; also: potency is read from the fitted curve at half-maximal effect; % of control where 0% means no effect; nearly all actives have a fitted effect of over 55% in size
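Counterscreen for endogenous-receptor signalling: CNG-channel HEK 293 cells report cAMP rise by membrane depolarization. After 60 min dye equilibration with 100 uM RO 20-1724, compounds incubated 30 min before bottom-read fluorescence at 590 nm.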
Ub-GFP proteasome = Ubiquitin-GFP Assay | 67,000 tested, under 10 active | Potency, µM (titrated, usually from 45.9 µM), inactives show at the top dose activation (GFP accumulation), hits mostly activators | Ubiquitin-GFP reporter cells, proteasome inhibition, GFP fluorescence; response scale: untreated = 0%, 10 µM MG-132 = 100% | AID 526, 2006; active = well fitted activation curve with a large enough effect, not every such curve was filed as active; inconclusive = small, poorly fitted or top-dose-only effect, or another doubt; inactive = no such curve, though single readings can be large or run the other way; also: potency is read from the fitted curve at half-maximal effect
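Proteasome blockade was scored as a rise in GFP-expressing U2OS cells carrying a ubiquitin(G76V)-GFP construct, imaged after 4 hr compound treatment at 37 °C across a 46 uM–2.9 nM series.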
GBA activity = Glucocerebrosidase | AID 360, 2006 | Potency, µM | 48,000 tested, 1.1% active | purified enzyme, resorufin glucoside fluorescence (screen aimed at inhibitors), 20 min; in the data active = potency below about 15 µM; inconclusive = mostly about 16 µM to 33 µM;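 also: potency is read from the fitted curve at half-maximal effect; the screen sought inhibitors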
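Wild-type enzyme at 0.2 nM final in 50mM citric acid/KH2PO4, 10mM sodium taurocholate, 0.01% tween-20, pH 5.9, with resorufin beta-D-glucopyranoside at 30 uM final. Compounds titrated, 20 min at RT, red fluorescence read; AC50 from titration.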
parental cAMP = Confirmation Concentration-Response Assay for Agonists of the Thyroid Stimulating Hormone Receptor: Activators of Intracellular cAMP Concentrations in Parental HEK 293; shares compounds with TSHR ag; parental HEK293 CNG biosensor, cAMP membrane potential fluorescence; activity change, negative = inhibition, % at 32.9 µM; 150 tested, under 10 active; AID 953, 2007
* = called active by the depositor; i = inactive; ? = inconclusive; · = no result given; [ ] = another dose, or the depositor's remark. Unless noted, calls follow the shape of the dose curve; as a rule, active = well fitted curve in the direction sought with a large enough effect; inconclusive = small, poorly fitted or top-dose-only effect, or another doubt; inactive = no such curve, though single readings can be large; an effect the other way counts as inactive or inconclusive.

SMILES | PK Bst | TSHR ag | USP2a inh | HEK293 cAMP cs | Ub-GFP proteasome | GBA activity | parental cAMP
Nc1nc(N)[n+]([O-])c(N)c1NCO | · | -8%[11.4 µM] | · | 0%[11.4 µM] | 5%[9.17 µM] | · | ·
Cc1cc(Cl)c(S(=O)(=O)Nc2ccc3c(c2)OCO3)cc1OCC(N)=O | >57 | 13µM* | 34% | 20% | -8% | >77 | -8
Cc1nc2cnc(N(C)C)nc2n(C2CC2)c1=O | · | 9% | -15% | 25% | 3% | · | ·
CC(/C(O)=C(\C#N)c1nc2ccccc2n1C)N1C(=O)c2ccccc2C1=O (centres undefined) | >57 | 1% | 1% | -2% | -4% | >77 | ·
c1cc(N2CCCC2)ccc1C(c1nnnn1C1CCCCC1)N1CCOCC1 (centres undefined) | >57 | 10% | 9% | 27% | 5% | ? | ·
CCn1c(=O)c(C(=O)CN2CCCc3ccccc32)c(N)n(Cc2ccccc2)c1=O | >57 | -21% | 27% | -8% | 2% | >77 | -17[25.6 µM]
Oc1ccccc1Cn1c(-c2ccccc2O)nc2ccccc21 | >57 | 10µM* | 16% | -13% | -3% | · | -15
CC(=O)Nc1ccc(S(=O)(=O)N(C)c2ccccc2)cc1 | · | 0.79µM* | 4% | 1% | 10% | · | 5
COc1ccc(-c2cc(C(F)(F)F)nc(SCCC(=O)N3CCOCC3)n2)cc1 | >57 | 20µM* | 18% | 23% | -2% | >77 | 13
Cc1ccc(S(=O)(=O)N2CCC(C(=O)NCCCN3CCCCCC3)CC2)cc1 | 10* | 4µM* | 17% | -1% | 1% | >77 | -4
O=C1O[C@@H]([C@@H](O)CO)[C@@H](O)[C@H]1O | · | -15%[25.6 µM] | 6%[17.1 µM] | 0%[25.6 µM] | -3%[20.5 µM] | · | ·
Cc1cccc(OCC(=O)OCC(=O)c2c(N)n(C)c(=O)n(C)c2=O)c1 | >57 | 13µM* | 4% | 0% | -1% | >77 | 4
O=C(CSc1nc2scc(-c3ccco3)c2c(=O)n1-c1ccccc1)N1CCOCC1 | >57 | 16µM* | 33% | 23% | -4% | ? | 7
CCCCCCCCCCCCCCC/C=C\[C@H](O)[C@@H](NC(=O)CCCCCCCCCCCCC)OC (tested in a mixture with another compound) | · | 5% | -3% | 5% | 0% | · | ·
NC(=O)c1nsc(C(=O)N(CC(=O)NCc2ccc3c(c2)OCO3)C2CCCCC2)c1N | >57 | 2µM* | · | 18% | 2% | >77 | 9
Cc1cc(C)cc([N+](=O)[O-])c1 | · | ? | · | -3% | · | · | ·
COC(=O)C1=C(C)OC(N)=C(C#N)C1c1c(C)nn(-c2ccccc2)c1Cl (centres undefined) | >57 | 6.3µM* | 14% | 15% | 1% | >77 | 6
CC1=CCC2C(=O)N(c3ccc(Br)cc3C)C(=O)C2C1 (centres undefined) | >57 | 25µM* | 4% | 3% | -5% | >77 | -2
CCN(CC)S(=O)(=O)c1ccc(Cl)c(C(=O)NC2CCCC2)c1 | · | · | 2% | 51% | -4% | · | ?
Fc1ccc(C(c2nnnn2C2CCCC2)N2CCN(Cc3ccncc3)CC2)cc1 (centres undefined) | >57 | -51% | 63% | 14% | -6% | >77 | ·
CC(=O)N1CCN(c2ccccc2NC(=O)COc2cc(C)ccc2C(C)C)CC1 | >57 | ? | 33% | ? | 1% | >77 | ·
COC(=O)[C@@H]1C[C@H]1[C@@H](N)c1ccccc1 | · | · | · | 20% | · | · | ·
COC(=O)C1=C(C)OC(N)=C(C#N)C1C1CCCCC1 (centres undefined) | >57 | 13µM* | -11% | 25% | -1% | >77 | 16
COC(=O)c1cc(NC2c3ccccc3C(=O)N2c2cccnc2)cc(C(=O)OC)c1 (centres undefined) | · | 16µM* | · | 15% | 3% | · | 18
Cn1c(=O)[nH]c(=O)c2c1nc(N1CCCCCC1)n2CCCSc1nc2ccccc2o1 | >57 | 4% | 5% | -3% | 4% | >77 | 13[25.6 µM]
SMILES | PK Bst | TSHR ag | USP2a inh | HEK293 cAMP cs | Ub-GFP proteasome | GBA activity | parental cAMP
Cc1nn(C)c(C)c1S(=O)(=O)N(CC(=O)Nc1ccccn1)c1ccc(C(C)C)cc1 | · | 10µM* | · | 17% | 7% | · | -9
OCCNc1nc(-c2cccnc2)nc2ccccc12 | · | 0% | -7% | -5% | -5% | · | ·
CC(C)CO/N=C1/C[C@@H](O)[C@@H](O)[C@@H]2[C@@H]3C(=O)N(c4cccc(Oc5ccccc5)c4)C(=O)[C@H]3CC[C@H]12 | · | -5%[11.4 µM] | · | -1%[11.4 µM] | · | · | ·
CCS(=O)(=O)N1CCN(C(C)CCc2ccccc2)CC1 (centres undefined) | · | · | 1%[7.66 µM] | 9%[11.4 µM] | -14%[9.17 µM] | · | -3
CCOC(=O)N1CCC(NC(=O)c2ccc(CNS(=O)(=O)c3ccc(F)cc3)cc2)CC1 | >57 | 25µM* | 3% | 9% | 3% | >77 | 8
Nc1cc(CN2C(=O)c3ccccc3C2=O)cc(Cl)c1O | >57 | 2% | 16% | -2% | 4% | >77 | 5[25.6 µM]
COC(=O)CNC(=O)C12CC3(C)CC(C)(CC(C)(C3)C1)C2 | >57 | 13µM* | -8% | 5% | 4% | >77 | 8
CCN(CC)CCCN(C(=O)c1cccs1)c1nc(-c2ccc(OC)cc2)cs1 | i | ? | 14% | -70% | -1% | ? | ·
Cc1noc(/C=C/c2ccco2)c1S(=O)(=O)N1CCC(C(=O)NCc2ccco2)CC1 | >57 | 32µM* | 44% | 12% | 0% | >77 | 18
Cc1noc(C)c1-c1ccc2ncnc(N(C)Cc3ccco3)c2c1 | · | ? | -7% | ? | -1% | · | ·
CCOC(=O)C1C(=O)Nc2nc(C)nn2C1c1ccccc1 (centres undefined) | >57 | 4µM* | -4% | -1% | -2% | >77 | -7
CN1C(=O)c2ccc(N(C)C)cc2C1=O | >26 | · | · | · | · | · | ·
O=C(CSc1nnc(-c2ccncc2)n1Cc1ccco1)c1ccc(Cl)cc1 | >57 | ? | 48% | ? | 4% | >77 | ·
Cc1ccc(S(=O)(=O)NC(=O)Nn2c(C)nnc2C)cc1 | · | 10% | 0% | 3% | -3% | · | 2[25.6 µM]
CN1C(=O)N(C)C2(c3ccccc3)Nn3c(s/c(=C/c4ccco4)c3=O)=NC12c1ccccc1 (centres undefined) | >57 | 1.6µM* | 28% | 4% | · | · | -1
O=C1CCC[C@H]2OC12[C@@H](O)CCc1ccccc1 (some centres undefined) | · | -6%[11.4 µM] | · | 2%[11.4 µM] | · | · | ·
c1ccc(Nc2nc(-c3cccnc3)cs2)nc1 | ? | -5% | -3% | 0% | 0% | >77 | ·
